Of roughly 8,800 targets only a part is listed; those with a hit were picked by preference. About 0.5% of all pairs of compound and target were hits.
Columns and labels:
Assay in all cases: log2 fold change, soluble protein after heating vs DMSO (PISA); higher = thermal stabilisation; K562 lysate, 10 uM; active = over 0.2 and 3.5 SD of the protein, either way, in both replicates (recomputed)
[1] = compound: CS(=O)(=O)CCNCc1ccc(-c2ccc3ncnc(Nc4ccc(OCc5cccc(F)c5)c(Cl)c4)c3c2)o1 [lapatinib]
Method in brief: (§1)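 To prepare the extract, K562 pellets were dounce-homogenised in PBS pH 7.4 with 1 mM MgCl2, giving crude material at 1 mg/mL protein. This was treated with 10 μM compound for 30 min, then heated in aliquots for 3 min over 48°C-58°C before pooling and addition of NP-40 to 0.5% at 4°C. Centrifugation at 21,000xg for 90 min left soluble protein in the supernatant, which TMTpro 16plex LC-MS/MS quantified with equalised channel sums. Results are log-two fold changes in thermal stability compared with solvent controls, from duplicates.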

[2] = compound: CS(=O)(=O)N1CCN(Cc2cc3nc(-c4cccc5[nH]ncc45)nc(N4CCOCC4)c3s2)CC1 [pictilisib]
Method in brief: as §1

[3] = compound: C[C@@H](Oc1cc(-c2cnn(C3CCNCC3)c2)cnc1N)c1c(Cl)ccc(F)c1Cl [crizotinib]
Method in brief: as §1

[4] = compound: C[C@H](C1=CC=C(C=C1)C(=O)NC2=C3C=CNC3=NC=C2)N
Method in brief: as §1

[5] = compound: C[C@H](Nc1ncnc2nc[nH]c12)c1cc2cccc(Cl)c2c(=O)n1-c1ccccc1 [duvelisib]
Method in brief: as §1

[6] = compound: Cc1cc(Nc2cc(CN3CCOCC3)c3nc(C)c(Cc4ccc(Cl)cc4F)n3n2)n[nH]1 [gandotinib]
Method in brief: as §1

[7] = compound: Cc1cc(Nc2cc(N3CCN(C)CC3)nc(Sc3ccc(NC(=O)C4CC4)cc3)n2)n[nH]1 [tozasertib]
Method in brief: as §1

[8] = compound: Cc1ccc(-n2nc(C(C)(C)C)cc2NC(=O)Nc2ccc(OCCN3CCOCC3)c3ccccc23)cc1 [doramapimod]
Method in brief: as §1

[9] = compound: Cc1ccc(NC(=O)c2ccc(CN3CC[C@H](N(C)C)C3)c(C(F)(F)F)c2)cc1Nc1nccc(-c2cncnc2)n1 [bafetinib]
Method in brief: as §1

[10] = compound: Cc1cccc(CC(=O)N2CCc3c2ccc(-c2cn(C)c4ncnc(N)c24)c3F)n1
Method in brief: as §1

Measured: log2 fold change

HDAC1 (UniProt Q13547)
inactive: [1] 0.004 | [2] 0.01 | [3] -0.014 | [4] -0.04 | [5] -0.029 | [6] -0.004 | [7] -0.015 | [8] 0.006 | [9] 0.036 | [10] 0.036

KARS1 (UniProt Q15046)
inactive: [1] -0.002 | [2] 0 | [3] 0.003 | [4] 0.036 | [5] 0.004 | [6] -0.082 | [7] 0.025 | [8] 0.007 | [9] -0.025 | [10] -0.026

IRAK4 (UniProt Q9NWZ3)
inactive: [1] -0.021 | [2] -0.018 | [3] 0.175 | [4] 0.012 | [5] 0.026 | [6] -0.082 | [7] 0 | [8] 0.011 | [9] -0.013 | [10] 0.012

IGF2BP2 isoform 6 (UniProt Q9Y6M1)
inactive: [1] 0.084

HADHB (UniProt P55084)
Sequence of UniProt P55084 (P55084 whole entry, looked up): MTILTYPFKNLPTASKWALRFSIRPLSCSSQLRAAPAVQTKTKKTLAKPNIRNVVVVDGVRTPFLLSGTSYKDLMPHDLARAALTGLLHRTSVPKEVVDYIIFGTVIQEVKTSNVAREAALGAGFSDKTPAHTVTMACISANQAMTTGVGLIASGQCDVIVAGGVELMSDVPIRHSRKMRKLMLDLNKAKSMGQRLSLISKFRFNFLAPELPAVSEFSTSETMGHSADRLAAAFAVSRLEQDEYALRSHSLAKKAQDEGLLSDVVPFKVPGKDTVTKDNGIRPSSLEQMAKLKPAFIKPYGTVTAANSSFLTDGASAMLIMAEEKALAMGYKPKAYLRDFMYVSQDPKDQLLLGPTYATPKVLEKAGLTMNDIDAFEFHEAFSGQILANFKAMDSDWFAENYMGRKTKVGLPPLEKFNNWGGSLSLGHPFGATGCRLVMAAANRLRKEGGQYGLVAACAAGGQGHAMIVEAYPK
inactive: [1] 0.1 | [2] 0.067 | [3] 0.073 | [4] -0.041 | [5] 0.037 | [6] 0.138 | [7] 0.016 | [8] 0.218 | [9] 0.014 | [10] -0.093

HAUS6 (UniProt Q7Z4H7)
inactive: [1] 0.001 | [2] -0.028 | [3] -0.029 | [4] -0.054 | [5] 0.006 | [6] -0.041 | [7] 0.046 | [8] -0.009 | [9] 0.051 | [10] 0.104

GLUL (UniProt P15104)
active: [4] 0.213
inactive: [1] 0.04 | [2] 0.015 | [3] 0.066 | [5] 0.019 | [6] -0.093 | [7] -0.026 | [8] 0.014 | [9] 0.013 | [10] -0.147

IMMT (UniProt Q16891)
inactive: [1] -0.058 | [2] 0.001 | [3] -0.049 | [4] -0.006 | [5] -0.039 | [6] -0.134 | [7] 0.02 | [8] 0.011 | [9] -0.053 | [10] 0.023

INTS14 (UniProt Q96SY0)
inactive: [1] 0 | [2] 0.016 | [3] 0.005 | [4] 0.038 | [5] 0.012 | [6] -0.035 | [7] -0.011 | [8] -0.012 | [9] 0.009 | [10] -0.027

GLB1 (UniProt P16278)
inactive: [1] -0.02 | [2] 0.001 | [3] -0.003 | [4] -0.017 | [5] 0.004 | [6] 0.012 | [7] -0.084 | [8] 0.016 | [9] -0.03 | [10] 0.008

HNRNPAB isoform 3 (UniProt Q99729)
inactive: [1] 0.007 | [2] 0.01 | [3] 0.04 | [4] -0.068 | [5] -0.009 | [6] 0.019 | [7] -0.02 | [8] -0.058 | [9] -0.002 | [10] 0.033

GSTCD (UniProt Q8NEC7)
Sequence of UniProt Q8NEC7 (Q8NEC7 whole entry, looked up): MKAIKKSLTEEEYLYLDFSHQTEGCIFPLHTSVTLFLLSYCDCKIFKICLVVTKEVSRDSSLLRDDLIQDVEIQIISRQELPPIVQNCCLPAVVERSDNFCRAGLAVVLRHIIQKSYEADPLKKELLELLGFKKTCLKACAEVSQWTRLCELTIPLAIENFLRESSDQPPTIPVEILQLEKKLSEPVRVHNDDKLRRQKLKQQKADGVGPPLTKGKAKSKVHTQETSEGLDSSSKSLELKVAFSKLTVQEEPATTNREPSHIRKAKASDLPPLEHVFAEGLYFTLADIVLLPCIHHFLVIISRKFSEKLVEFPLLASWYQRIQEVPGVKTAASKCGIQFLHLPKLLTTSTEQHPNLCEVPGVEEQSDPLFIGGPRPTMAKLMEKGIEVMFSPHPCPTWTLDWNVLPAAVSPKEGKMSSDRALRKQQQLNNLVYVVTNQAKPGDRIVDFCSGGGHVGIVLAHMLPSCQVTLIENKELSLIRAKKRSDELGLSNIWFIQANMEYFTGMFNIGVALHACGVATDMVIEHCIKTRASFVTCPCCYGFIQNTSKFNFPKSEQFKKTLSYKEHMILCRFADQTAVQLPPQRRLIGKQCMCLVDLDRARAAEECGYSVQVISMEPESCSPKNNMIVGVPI
inactive: [1] -0.006 | [2] -0.015 | [3] -0.037 | [4] -0.058 | [5] 0.09 | [6] 0.036 | [7] -0.037 | [8] 0 | [9] -0.053 | [10] 0.01

GRB10 (UniProt Q13322)
Sequence of UniProt Q13322 (Q13322 whole entry, looked up): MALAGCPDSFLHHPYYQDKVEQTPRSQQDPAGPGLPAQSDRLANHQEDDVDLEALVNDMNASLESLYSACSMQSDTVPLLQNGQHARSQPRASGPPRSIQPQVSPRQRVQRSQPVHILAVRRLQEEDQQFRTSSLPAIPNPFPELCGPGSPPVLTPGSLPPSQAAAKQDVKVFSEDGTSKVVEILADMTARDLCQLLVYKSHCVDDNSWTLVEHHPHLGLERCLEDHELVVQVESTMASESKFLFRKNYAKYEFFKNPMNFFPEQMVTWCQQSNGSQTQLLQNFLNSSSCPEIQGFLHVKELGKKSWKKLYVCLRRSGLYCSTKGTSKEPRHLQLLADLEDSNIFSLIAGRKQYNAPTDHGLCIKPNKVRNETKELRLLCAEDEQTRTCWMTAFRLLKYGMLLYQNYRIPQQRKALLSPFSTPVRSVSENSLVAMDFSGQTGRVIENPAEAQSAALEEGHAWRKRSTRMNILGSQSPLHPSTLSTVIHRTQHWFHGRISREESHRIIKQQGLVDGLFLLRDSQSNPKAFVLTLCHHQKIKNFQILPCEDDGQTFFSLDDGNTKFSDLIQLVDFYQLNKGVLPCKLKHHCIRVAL
inactive: [1] -0.029 | [2] -0.034 | [3] -0.028 | [4] -0.125 | [5] 0.029 | [6] 0.016 | [7] -0.06 | [8] 0.021 | [9] -0.049 | [10] 0.099

HDAC10 (UniProt Q969S8)
inactive: [1] -0.101 | [2] -0.019 | [3] -0.015 | [4] -0.042 | [5] -0.014 | [6] 0.029 | [7] 0.068 | [8] -0.046 | [9] 0.035 | [10] 0.061

HEATR3 (UniProt Q7Z4Q2)
Sequence of UniProt Q7Z4Q2 (Q7Z4Q2 whole entry, looked up): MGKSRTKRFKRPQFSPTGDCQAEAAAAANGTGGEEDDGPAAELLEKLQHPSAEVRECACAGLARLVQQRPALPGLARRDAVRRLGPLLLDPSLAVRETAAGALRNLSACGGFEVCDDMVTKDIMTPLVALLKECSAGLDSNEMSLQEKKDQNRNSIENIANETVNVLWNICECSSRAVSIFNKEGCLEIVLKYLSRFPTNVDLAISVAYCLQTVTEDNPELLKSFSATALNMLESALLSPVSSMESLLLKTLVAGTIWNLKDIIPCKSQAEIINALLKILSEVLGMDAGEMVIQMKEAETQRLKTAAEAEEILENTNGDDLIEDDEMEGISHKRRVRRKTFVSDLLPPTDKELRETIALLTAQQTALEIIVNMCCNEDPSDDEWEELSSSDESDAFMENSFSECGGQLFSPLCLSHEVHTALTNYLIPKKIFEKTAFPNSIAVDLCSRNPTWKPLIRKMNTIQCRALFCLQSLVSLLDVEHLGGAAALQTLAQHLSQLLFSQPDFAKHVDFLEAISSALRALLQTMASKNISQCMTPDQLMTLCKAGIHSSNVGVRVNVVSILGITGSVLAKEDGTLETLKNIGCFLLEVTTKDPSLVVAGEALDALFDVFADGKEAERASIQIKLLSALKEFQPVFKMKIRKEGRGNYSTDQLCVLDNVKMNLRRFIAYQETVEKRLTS
inactive: [1] -0.003 | [2] 0 | [3] -0.074 | [4] -0.006 | [5] -0.005 | [6] -0.078 | [7] -0.021 | [8] 0.027 | [9] -0.064 | [10] 0.031

GTF3C5 isoform 3 (UniProt Q9Y5Q8)
Sequence of UniProt Q9Y5Q8 (Q9Y5Q8 whole entry, looked up): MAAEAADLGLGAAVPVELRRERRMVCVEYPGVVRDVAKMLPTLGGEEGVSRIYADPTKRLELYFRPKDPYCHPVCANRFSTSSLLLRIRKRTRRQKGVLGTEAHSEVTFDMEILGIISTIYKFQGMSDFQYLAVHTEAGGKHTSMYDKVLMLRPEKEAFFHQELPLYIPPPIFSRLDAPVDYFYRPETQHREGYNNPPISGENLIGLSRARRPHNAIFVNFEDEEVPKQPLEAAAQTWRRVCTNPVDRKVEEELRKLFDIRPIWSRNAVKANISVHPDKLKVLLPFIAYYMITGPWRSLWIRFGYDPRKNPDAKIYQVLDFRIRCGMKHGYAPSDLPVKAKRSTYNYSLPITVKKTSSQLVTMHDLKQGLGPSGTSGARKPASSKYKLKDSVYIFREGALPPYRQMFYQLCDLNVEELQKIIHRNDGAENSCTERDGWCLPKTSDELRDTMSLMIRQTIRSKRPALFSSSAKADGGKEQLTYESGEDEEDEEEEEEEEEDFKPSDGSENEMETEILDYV
inactive: [1] -0.009 | [2] -0.01 | [3] -0.047 | [4] -0.014 | [5] -0.02 | [6] -0.002 | [7] -0.012 | [8] 0.063 | [9] -0.047 | [10] 0.02

HAUS7 isoform 2 (UniProt Q99871)
inactive: [1] 0.022 | [2] 0.012 | [3] -0.053 | [4] 0.102 | [5] -0.063 | [6] -0.156 | [7] -0.113 | [8] 0.072 | [9] -0.139 | [10] 0.015

HDGFL2 isoform 2 (UniProt Q7Z4V5)
active: [4] -0.348 | [6] 0.248
inactive: [1] 0.02 | [2] 0.027 | [3] -0.028 | [5] 0.037 | [7] 0.018 | [8] -0.003 | [9] 0 | [10] 0.167

GRK2 (UniProt P25098)
Sequence of UniProt P25098 (P25098 whole entry, looked up): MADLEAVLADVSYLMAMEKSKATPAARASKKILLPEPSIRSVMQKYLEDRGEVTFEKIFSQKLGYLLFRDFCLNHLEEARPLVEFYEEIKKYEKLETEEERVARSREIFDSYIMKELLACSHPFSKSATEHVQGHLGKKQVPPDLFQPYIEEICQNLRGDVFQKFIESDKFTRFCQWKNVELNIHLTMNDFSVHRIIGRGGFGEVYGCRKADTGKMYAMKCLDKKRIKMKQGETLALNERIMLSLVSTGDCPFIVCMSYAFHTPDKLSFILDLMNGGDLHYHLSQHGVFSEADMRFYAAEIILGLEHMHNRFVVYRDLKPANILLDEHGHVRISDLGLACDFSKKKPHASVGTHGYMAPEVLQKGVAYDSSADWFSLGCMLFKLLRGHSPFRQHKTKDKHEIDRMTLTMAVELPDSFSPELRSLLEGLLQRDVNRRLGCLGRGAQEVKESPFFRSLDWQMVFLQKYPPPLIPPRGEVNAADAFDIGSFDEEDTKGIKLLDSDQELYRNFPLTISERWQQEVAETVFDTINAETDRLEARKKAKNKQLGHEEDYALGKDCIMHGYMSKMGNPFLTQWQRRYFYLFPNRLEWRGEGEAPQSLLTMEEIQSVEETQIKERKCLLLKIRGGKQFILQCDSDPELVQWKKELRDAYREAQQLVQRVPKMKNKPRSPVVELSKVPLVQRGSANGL
inactive: [1] -0.063 | [2] 0.015 | [3] -0.038 | [4] 0.024 | [5] 0.017 | [6] 0.077 | [7] -0.02 | [8] 0.033 | [9] -0.017 | [10] -0.035

KDM1A (UniProt O60341)
inactive: [1] -0.01 | [2] -0.029 | [3] -0.036 | [4] -0.055 | [5] -0.025 | [6] -0.056 | [7] -0.031 | [8] 0.015 | [9] -0.016 | [10] 0.025

ICAM2 (UniProt P13598)
active: [4] 0.293
inactive: [1] -0.008 | [2] -0.08 | [3] -0.002 | [5] -0.035 | [6] -0.04 | [7] -0.01 | [8] -0.014 | [9] 0.013 | [10] -0.075

HLTF (UniProt Q14527)
inactive: [1] 0.045 | [2] 0.061 | [3] -0.019 | [4] -0.063 | [5] -0.05 | [6] -0.021 | [7] 0.004 | [8] -0.007 | [9] -0.087 | [10] 0.035

ISY1 isoform 1 (UniProt Q9ULR0)
inactive: [1] -0.033 | [2] 0.011 | [3] 0.01 | [4] -0.022 | [5] 0.019 | [6] 0.078 | [7] -0.035 | [8] 0.016 | [9] -0.013 | [10] 0.016

HSPA8 (UniProt E9PK54)
inactive: [1] -0.067 | [2] -0.013 | [3] 0.051 | [4] -0.025 | [5] 0.004 | [6] 0.058 | [7] 0.067 | [8] 0.011 | [9] 0.026 | [10] 0.046

INTS3 (UniProt Q68E01)
Sequence of UniProt Q68E01 (Q68E01 whole entry, looked up): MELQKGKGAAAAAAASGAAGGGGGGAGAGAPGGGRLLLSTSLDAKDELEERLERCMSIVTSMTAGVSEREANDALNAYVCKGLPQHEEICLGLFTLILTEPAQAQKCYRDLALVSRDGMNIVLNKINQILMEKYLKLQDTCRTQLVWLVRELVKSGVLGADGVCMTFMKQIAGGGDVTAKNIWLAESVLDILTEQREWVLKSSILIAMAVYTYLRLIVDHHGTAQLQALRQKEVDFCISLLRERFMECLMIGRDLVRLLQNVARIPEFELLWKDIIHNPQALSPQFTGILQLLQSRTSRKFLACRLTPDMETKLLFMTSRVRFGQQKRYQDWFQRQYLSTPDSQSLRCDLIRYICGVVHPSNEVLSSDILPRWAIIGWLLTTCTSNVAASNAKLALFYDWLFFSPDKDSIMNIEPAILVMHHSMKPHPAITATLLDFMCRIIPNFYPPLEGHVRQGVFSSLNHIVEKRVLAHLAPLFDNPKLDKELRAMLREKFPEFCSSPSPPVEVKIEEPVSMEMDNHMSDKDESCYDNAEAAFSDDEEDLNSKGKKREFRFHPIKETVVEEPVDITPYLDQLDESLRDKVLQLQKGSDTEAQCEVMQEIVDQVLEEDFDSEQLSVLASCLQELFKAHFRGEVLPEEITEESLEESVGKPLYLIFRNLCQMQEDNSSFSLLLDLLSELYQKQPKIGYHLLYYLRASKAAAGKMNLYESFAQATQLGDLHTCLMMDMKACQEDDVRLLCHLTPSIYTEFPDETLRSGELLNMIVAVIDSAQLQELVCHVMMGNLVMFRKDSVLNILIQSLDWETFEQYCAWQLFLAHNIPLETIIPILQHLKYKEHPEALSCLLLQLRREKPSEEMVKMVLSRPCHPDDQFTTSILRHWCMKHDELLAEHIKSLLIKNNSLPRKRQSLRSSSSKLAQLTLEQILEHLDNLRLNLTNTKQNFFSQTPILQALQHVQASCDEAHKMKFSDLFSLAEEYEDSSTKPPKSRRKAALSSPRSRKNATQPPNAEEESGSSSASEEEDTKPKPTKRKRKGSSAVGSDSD
inactive: [1] -0.05 | [2] -0.005 | [3] -0.016 | [4] 0.02 | [5] -0.005 | [6] -0.104 | [7] 0.018 | [8] 0.106 | [9] -0.07 | [10] -0.052

HDAC6 (UniProt Q9UBN7)
inactive: [1] -0.019 | [2] -0.085 | [3] -0.039 | [4] 0.014 | [5] 0.065 | [6] -0.017 | [7] 0.002 | [8] 0.012 | [9] -0.069 | [10] -0.01

INTS1 (UniProt Q8N201)
inactive: [1] -0.051 | [2] -0.011 | [3] -0.067 | [4] 0.05 | [5] -0.04 | [6] -0.136 | [7] 0.007 | [8] -0.001 | [9] -0.164 | [10] 0.031

HECTD4 (UniProt J3KPF0)
inactive: [1] -0.024 | [2] -0.043 | [3] -0.127 | [4] -0.005 | [5] -0.004 | [6] -0.024 | [7] 0.01 | [8] -0.002 | [9] -0.083 | [10] 0.101

HK2 (UniProt P52789)
inactive: [1] -0.003 | [2] -0.017 | [3] -0.069 | [4] 0.043 | [5] 0.007 | [6] -0.056 | [7] 0.007 | [8] 0.05 | [9] -0.076 | [10] 0.004

HMGN5 (UniProt P82970)
Sequence of UniProt P82970 (P82970 whole entry, looked up): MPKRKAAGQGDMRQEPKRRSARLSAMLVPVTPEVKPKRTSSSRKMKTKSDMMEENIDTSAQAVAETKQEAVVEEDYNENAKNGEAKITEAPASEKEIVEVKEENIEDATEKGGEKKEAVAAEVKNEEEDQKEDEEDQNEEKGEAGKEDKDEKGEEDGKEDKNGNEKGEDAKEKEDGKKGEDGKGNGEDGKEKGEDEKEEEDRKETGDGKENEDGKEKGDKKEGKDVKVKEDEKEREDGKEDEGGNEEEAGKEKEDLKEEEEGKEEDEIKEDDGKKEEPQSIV
inactive: [1] -0.058 | [2] 0.032 | [3] 0.046 | [4] 0.239 | [5] 0.018 | [6] -0.081 | [7] 0.02 | [8] -0.066 | [9] 0.013 | [10] -0.184

HADHA (UniProt P40939)
inactive: [1] 0.1 | [2] 0.077 | [3] 0.063 | [4] -0.01 | [5] 0.037 | [6] 0.129 | [7] -0.013 | [8] 0.207 | [9] 0.032 | [10] -0.053
